Assay outcomes deposited in PubChem BioAssay by several laboratories.
Compounds with a hit are over-represented: about 1.3% of the library has one in this group of screens.
C-LANA FP: blocks KSHV LANA C-terminal domain binding to DNA. MBP-C-LANA/FAM-LBS DNA binding, fluorescence polarization. inhibition, % at 9 µM. actives 0.078% (n = 340,000). AID 504423;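 active = highest replicate inhibition at or above 60% at 9 µM, even if other replicates fall short; inactive = all replicates below 60% inhibition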
CRFBP-R2 block: antagonists of CRF-binding protein/CRF-R2 receptor complex; HEK293 CRF-R2/CRF-BP, CRF-induced calcium fluorescence; inhibition, % at 11.8 µM; actives 0.59% (n = 350,000);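 active = inhibition of the ligand-induced calcium signal above about 50% at the single tested concentration, limit read from the data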
RTF Ca sens inh: cardiac RTF calcium desensitization; P19429+P45379; IANBD-labeled cardiac RTF, Ca2+ fluorescence; inhibition, % at 7.15 µM; actives 0.12% (n = 340,000); AID 493244;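 active = inhibition above the mean inhibition of all tested compounds plus 3 SD, cut at about 17% in these data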;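 note: assay run at fixed EC70 calcium of 1.6 mM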
Keap1-Nrf2 PPI: inhibitors of human Keap1-Nrf2 protein-protein interaction; inhibition, % at 9.4 µM; AID 504523; Keap1 Kelch-Nrf2 peptide fluorescence polarization, 1536-well; actives 0.15% (n = 340,000); Q14145; in the data active = inhibition above about 12%;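 note: human Keap1 Kelch domain with fluorescein labeled Nrf2 9mer peptide probe; higher means more block of Keap1 binding to Nrf2 peptide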
Target sequence (Q14145 whole entry, looked up, the tested form may be a part): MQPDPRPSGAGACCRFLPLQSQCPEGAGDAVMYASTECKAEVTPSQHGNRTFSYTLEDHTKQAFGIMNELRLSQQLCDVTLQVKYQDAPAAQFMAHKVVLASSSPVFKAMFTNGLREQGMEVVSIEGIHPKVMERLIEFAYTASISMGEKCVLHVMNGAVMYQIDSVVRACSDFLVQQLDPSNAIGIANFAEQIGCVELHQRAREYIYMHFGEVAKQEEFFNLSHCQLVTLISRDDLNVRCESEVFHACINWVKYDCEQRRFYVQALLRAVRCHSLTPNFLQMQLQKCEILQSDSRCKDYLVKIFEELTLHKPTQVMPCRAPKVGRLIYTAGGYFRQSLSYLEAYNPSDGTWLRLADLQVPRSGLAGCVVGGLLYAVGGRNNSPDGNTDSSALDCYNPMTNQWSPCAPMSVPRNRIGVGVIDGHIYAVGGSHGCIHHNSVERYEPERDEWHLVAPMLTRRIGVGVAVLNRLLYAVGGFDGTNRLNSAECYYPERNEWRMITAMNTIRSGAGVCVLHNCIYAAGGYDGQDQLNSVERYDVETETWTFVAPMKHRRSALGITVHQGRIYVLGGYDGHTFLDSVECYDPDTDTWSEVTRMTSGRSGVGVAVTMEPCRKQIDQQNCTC
cardiac RTF act: increases calcium sensitivity of human cardiac regulated thin filaments | activation, % at 7.2 µM | actives 0.24% (n = 340,000) | IANBD-labeled TnC RTF fluorescence at EC20 calcium; 0% EC20 calcium, 100% full calcium;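 active = activation above the mean over all tested compounds plus 3 SD, cut at about 30% in these data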;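 note: rise in fluorescence read as greater calcium sensitivity of cardiac thin filaments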
CRFR2-BP ag: agonists of human CRF-binding protein/CRF-R2 receptor complex. activation, % at 13.2 µM. actives 0.46% (n = 350,000). HEK293 CRF-R2/CRF-BP, calcium dye fluorescence (FLIPR); percent of saturating CRF peptide response;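 active = activation of at least 50%, plus an integration ratio under a set limit after plate pattern correction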
Hits are given with their value.

For Cc1ccc(NC(=O)C2CC(=O)N(C(C)C)C2)cc1Cl (centres undefined) the results were C-LANA FP inactive, CRFBP-R2 block inactive, RTF Ca sens inh inactive, Keap1-Nrf2 PPI inactive, cardiac RTF act inactive and CRFR2-BP ag inactive.
`O=C1Cc2ccccc2C(=O)N1c1ccc(F)cc1Cl` gave C-LANA FP inactive, CRFBP-R2 block inactive, RTF Ca sens inh inactive, Keap1-Nrf2 PPI inactive, cardiac RTF act inactive and CRFR2-BP ag inactive.
Screening N#CCn1cc(/C=N/NC(=O)c2cc3c(ccc4ccccc43)o2)c2ccccc21 returned C-LANA FP inactive, CRFBP-R2 block inactive, RTF Ca sens inh inactive, Keap1-Nrf2 PPI inactive, cardiac RTF act inactive and CRFR2-BP ag inactive.
Screening CNC(=O)CSc1nnnn1-c1ccc2c(c1)OCCO2 returned C-LANA FP inactive, CRFBP-R2 block inactive, RTF Ca sens inh inactive, Keap1-Nrf2 PPI inactive, cardiac RTF act inactive and CRFR2-BP ag inactive.
For Cc1ccc(C)c(NC(=O)c2cc(C)nc3ccccc23)c1 the results were C-LANA FP inactive, CRFBP-R2 block inactive, RTF Ca sens inh inactive, Keap1-Nrf2 PPI inactive, cardiac RTF act inactive and CRFR2-BP ag inactive.
`COc1ccccc1CNC(=O)C1CCC(CNS(=O)(=O)c2ccc(NC(C)=O)cc2)CC1` (centres undefined) gave C-LANA FP inactive, CRFBP-R2 block inactive, RTF Ca sens inh inactive, Keap1-Nrf2 PPI inactive, cardiac RTF act inactive and CRFR2-BP ag inactive.
Screening Cc1ccc(S(=O)(=O)NN=Cc2c(O)ccc3ccccc23)cc1 returned CRFBP-R2 block 56 and CRFR2-BP ag inactive.
O=C(/C=C/Nc1ccc(S(=O)(=O)Nc2ncccn2)cc1)c1ccc(Cl)c(Cl)c1 was read as C-LANA FP inactive, CRFBP-R2 block inactive, RTF Ca sens inh inactive, Keap1-Nrf2 PPI 15, cardiac RTF act inactive and CRFR2-BP ag inactive.
NC(=NCCc1c[nH]c2ccccc12)NC(=O)c1ccc(Cl)cc1 was read as C-LANA FP 81.1, CRFBP-R2 block inactive, RTF Ca sens inh inactive, Keap1-Nrf2 PPI inactive, cardiac RTF act inactive and CRFR2-BP ag inactive.
`O=C(N/N=C/c1cc(Cl)cc(Cl)c1O)c1ccncc1` gave C-LANA FP inactive, CRFBP-R2 block inactive, RTF Ca sens inh inactive, Keap1-Nrf2 PPI inactive, cardiac RTF act inactive and CRFR2-BP ag 109.
For COc1ccccc1C/C(N)=N/OC(=O)COc1cccc(C)c1C the results were C-LANA FP inactive, CRFBP-R2 block inactive, RTF Ca sens inh 19, Keap1-Nrf2 PPI inactive, cardiac RTF act inactive and CRFR2-BP ag inactive.
c1ccc(C2CN3CCSC3=N2)cc1 (centres undefined) was read as C-LANA FP inactive, CRFBP-R2 block 89.1, RTF Ca sens inh inactive, Keap1-Nrf2 PPI inactive, cardiac RTF act inactive and CRFR2-BP ag inactive.
`O=C1NC(=Nc2ccccc2Cl)S/C1=C\c1cc([N+](=O)[O-])ccc1O` gave C-LANA FP inactive, CRFBP-R2 block inactive, RTF Ca sens inh inactive, Keap1-Nrf2 PPI inactive, cardiac RTF act inactive and CRFR2-BP ag 61.
`Cc1cccc2cc3c(N)c(C(=O)Nc4ccc(N5CCOCC5)cc4)sc3nc12` gave C-LANA FP inactive, CRFBP-R2 block inactive, RTF Ca sens inh inactive, Keap1-Nrf2 PPI inactive, cardiac RTF act inactive and CRFR2-BP ag inactive.
`Cc1csc(NC(=O)Cc2ccc(Cl)cc2)n1` gave C-LANA FP inactive, CRFBP-R2 block inactive, RTF Ca sens inh inactive, Keap1-Nrf2 PPI inactive, cardiac RTF act inactive and CRFR2-BP ag inactive.
`C=CCn1c(=O)[nH]c2cc(C(=O)N3CCN(c4cc(C)ccc4C)CC3)ccc2c1=O` gave C-LANA FP inactive, CRFBP-R2 block inactive, RTF Ca sens inh inactive, Keap1-Nrf2 PPI inactive, cardiac RTF act inactive and CRFR2-BP ag inactive.
For O=[N+]([O-])c1ccc2[nH]c(=S)sc2c1 the results were C-LANA FP inactive, CRFBP-R2 block 59, RTF Ca sens inh inactive, Keap1-Nrf2 PPI inactive, cardiac RTF act inactive and CRFR2-BP ag inactive.
Screening Cc1ccc(C)c(NC(=O)c2ccccc2O)c1 returned C-LANA FP inactive, CRFBP-R2 block inactive, RTF Ca sens inh inactive, Keap1-Nrf2 PPI inactive, cardiac RTF act inactive and CRFR2-BP ag 62.
`O=C(O)c1ccccc1-c1ccc(/C=c2\sc3nc4cc(Br)cnc4n3c2=O)o1` gave C-LANA FP 74, CRFBP-R2 block inactive, RTF Ca sens inh 55, Keap1-Nrf2 PPI inactive, cardiac RTF act inactive and CRFR2-BP ag 157.
For COc1cc2ccccc2cc1C(=O)N(CCN(C)C)c1nc2c(OC)ccc(OC)c2s1 the results were C-LANA FP inactive, CRFBP-R2 block 72.2, RTF Ca sens inh inactive, Keap1-Nrf2 PPI inactive, cardiac RTF act inactive and CRFR2-BP ag inactive.
`CCOc1cc(/C=C/C(=O)O)ccc1OCCO` gave C-LANA FP inactive, CRFBP-R2 block inactive, RTF Ca sens inh inactive, Keap1-Nrf2 PPI inactive, cardiac RTF act inactive and CRFR2-BP ag inactive.
`O=C(N/N=C/c1cc(Br)cc(Br)c1O)c1cccc(S(=O)(=O)N2CCOCC2)c1` gave C-LANA FP inactive, CRFBP-R2 block inactive, RTF Ca sens inh inactive, Keap1-Nrf2 PPI inactive, cardiac RTF act inactive and CRFR2-BP ag 69.
For CC(C)NC(=S)N(CCc1ccncc1)C(C)C the results were C-LANA FP inactive, CRFBP-R2 block 112, RTF Ca sens inh inactive, Keap1-Nrf2 PPI inactive, cardiac RTF act inactive and CRFR2-BP ag inactive.
O=C(Nc1nnc(-c2ccc(Cl)cc2)o1)Nc1ccccc1Cl was read as C-LANA FP inactive, CRFBP-R2 block inactive, RTF Ca sens inh inactive, Keap1-Nrf2 PPI inactive, cardiac RTF act inactive and CRFR2-BP ag inactive.
`CCN(CC)c1nc(C=Cc2ccc(N(C)C)cc2)c2nccnc2n1` gave CRFBP-R2 block inactive and CRFR2-BP ag 214.6.
CCn1c(=O)c(C(=O)NNC(=O)c2ccccc2F)c(O)c2ccccc21 was read as C-LANA FP inactive, CRFBP-R2 block inactive, RTF Ca sens inh inactive, Keap1-Nrf2 PPI inactive, cardiac RTF act inactive and CRFR2-BP ag 100.
For CC(=O)Nc1ccc([N+](=O)[O-])cn1 the results were C-LANA FP inactive, CRFBP-R2 block inactive, RTF Ca sens inh inactive, Keap1-Nrf2 PPI inactive, cardiac RTF act inactive and CRFR2-BP ag inactive.
CCC1CCC(c2nnc(-c3ccc([N+](=O)[O-])cc3)o2)CC1 (centres undefined) was read as C-LANA FP inactive, CRFBP-R2 block inactive, RTF Ca sens inh inactive, Keap1-Nrf2 PPI inactive, cardiac RTF act inactive and CRFR2-BP ag inactive.
